Experimental data taken from PubChem BioAssay (EPA / NIEHS).
The source made the active and inactive calls. How the source made its calls: active means hit-call score of the fitted dose curve at least 0.9, where 1 is the maximum; inactive means score below 0.9.

What was measured:
Details in all cases: mRNA level, 48 h; actives raise or lower the signal
[1] = read-out: Cytochrome P450 (CYP24A1), CYP24A1 (gene 1591); assay: LTEA_HepaRG_CYP24A1: Life Technologies and Expression Analysis (LTEA) Assay for Cytochrome P450 (CYP24A1) using HepaRG (AID 2283478)
Procedure, shortened: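 mRNA of CYP24A1 quantified by TaqMan qRT-PCR (ACTB/GAPDH/POLR2A normalization) after 48 h chemical exposure of HepaRG cells, top concentration 100 uM, half-log steps, 0.5% DMSO vehicle, duplicates. Curves fitted bidirectionally against DMSO baseline.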

[2] = read-out: Cytochrome P450 (CYP1A2), CYP1A2 (gene 1544); assay: LTEA_HepaRG_CYP1A2: Life Technologies and Expression Analysis (LTEA) Assay for Cytochrome P450 (CYP1A2) using HepaRG (AID 2283479)
Procedure, shortened: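 CYP1A2 transcript measured by TaqMan qRT-PCR against three housekeeping genes after 48-hour chemical exposure of HepaRG cells. Eight-point half-log series topping at 100 uM in 0.5% DMSO, duplicates; gain or loss fitted relative to vehicle.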

[3] = read-out: cysteine-aspartic acid protease (CASP8), CASP8 (gene 841); assay: LTEA_HepaRG_CASP8: Life Technologies and Expression Analysis (LTEA) Assay for cysteine-aspartic acid protease (CASP8) using HepaRG (AID 2283480)
Procedure, shortened: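 CASP8 transcript measured by TaqMan qRT-PCR with ACTB/GAPDH/POLR2A normalization, after 48 h chemical exposure of HepaRG cells in serum-free induction medium. Eight concentrations, top 100 uM, half-log steps, 0.5% DMSO vehicle; fits in both directions versus DMSO.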

[4] = read-out: Cytochrome P450 (CYP2B6), CYP2B6 (gene 1555); assay: LTEA_HepaRG_CYP2B6: Life Technologies and Expression Analysis (LTEA) Assay for Cytochrome P450 (CYP2B6) using HepaRG (AID 2283481)
Procedure, shortened: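 CYP2B6 transcript level quantified by qRT-PCR against three housekeeping genes, fitted bidirectionally relative to DMSO. HepaRG cultures received chemicals for 48 h, 8-point half-log series from 100 uM in 0.5% DMSO, duplicate wells, serum-free induction medium.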

[5] = read-out: Cytochrome P450 2C19 (Homo sapiens) (UniProt P33261); assay: LTEA_HepaRG_CYP2C19: Life Technologies and Expression Analysis (LTEA) Assay for CYP2C19 using HepaRG (AID 2283482)
Procedure, shortened: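 CYP2C19 transcript levels by qRT-PCR, normalized to three housekeeping genes, in HepaRG cells after 48 h chemical exposure. Eight-point half-log series topping at 100 uM, 0.5% DMSO vehicle. Increases and decreases both fitted against DMSO.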

[6] = read-out: CYP2C8 (gene 1558); assay: LTEA_HepaRG_CYP2C8: Life Technologies and Expression Analysis (LTEA) Assay for CYP2C8 using HepaRG (AID 2283483)
Procedure, shortened: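 CYP2C8 expression measured by TaqMan qRT-PCR and normalized to three housekeeping genes. HepaRG cultures were treated for 48 h with an eight-point half-log series topping at 100 uM, vehicle 0.5% DMSO, duplicates; fitted both directions against DMSO.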

[7] = read-out: CYP2C9 (gene 1559); assay: LTEA_HepaRG_CYP2C9: Life Technologies and Expression Analysis (LTEA) Assay for CYP2C9 using HepaRG (AID 2283484)
Procedure, shortened: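 CYP2C9 transcript level, quantified by TaqMan qRT-PCR against three housekeeping genes, was fitted bidirectionally relative to 0.5% DMSO. HepaRG cultures were treated 48 h, in duplicate, at eight half-log concentrations topping at 100 uM.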

[8] = read-out: Cytochrome P450 3A4 (Homo sapiens) (UniProt P08684); assay: LTEA_HepaRG_CYP3A4: Life Technologies and Expression Analysis (LTEA) Assay for CYP3A4 using HepaRG (AID 2283487)
Procedure, shortened: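 Differentiated HepaRG cells in serum-free induction medium exposed in duplicate for 48 h to 8 half-log concentrations up to 100 uM in 0.5% DMSO. CYP3A4 mRNA measured by qRT-PCR normalized to ACTB, GAPDH and POLR2A; bidirectional fit versus DMSO.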

[9] = read-out: Pro-epidermal growth factor (Homo sapiens) (UniProt P01133); assay: LTEA_HepaRG_EGF: Life Technologies and Expression Analysis (LTEA) Assay for Epidermal growth factor (EGF) using HepaRG (AID 2283489)
Procedure, shortened: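 EGF transcript measured by Fluidigm TaqMan qRT-PCR with three housekeeping genes for normalization, 48 h after dosing HepaRG cultures in duplicate (top 100 uM, half-log steps, 0.5% DMSO vehicle). Gain or loss relative to DMSO fitted.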

[10] = read-out: Early growth response protein 1 (EGR1) transcription factor, EGR1 (gene 1958); assay: LTEA_HepaRG_EGR1: Life Technologies and Expression Analysis (LTEA) Assay for Early growth response protein 1 (EGR1) transcription factor using HepaRG (AID 2283490)
Procedure, shortened: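 EGR1 transcript levels quantified by qRT-PCR (Fluidigm arrays) against three housekeeping genes after 48 h chemical exposure of HepaRG cells. Eight-point half-log series topping at 100 uM, 0.5% DMSO vehicle, analyzed for gain or loss.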

[11] = read-out: Ezrin (EZR), EZR (gene 7430); assay: LTEA_HepaRG_EZR: Life Technologies and Expression Analysis (LTEA) Assay for Ezrin (EZR) using HepaRG (AID 2283491)
Procedure, shortened: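 Differentiated human HepaRG cells, 48 h after plating, were exposed in serum-free induction medium for 48 hours to eight half-log concentrations up to 100 uM in 0.5% DMSO. EZR mRNA was measured by TaqMan qRT-PCR, normalized to ACTB, GAPDH and POLR2A, and fitted bidirectionally against DMSO.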

[12] = read-out: CYP3A5 (gene 1577); assay: LTEA_HepaRG_CYP3A5: Life Technologies and Expression Analysis (LTEA) Assay for CYP3A5 using HepaRG (AID 2283493)
Procedure, shortened: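 Human HepaRG hepatic cells receive 48 h chemical treatment at eight concentrations (half-log steps from 100 uM) in 0.5% DMSO. Expression of CYP3A5 is quantified by Fluidigm qRT-PCR and normalized to three reference genes.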

[13] = read-out: Fatty Acid-Binding Protein 1 (FABP1), FABP1 (gene 2168); assay: LTEA_HepaRG_FABP1: Life Technologies and Expression Analysis (LTEA) Assay for Fatty Acid-Binding Protein 1 (FABP1) using HepaRG (AID 2283494)
Procedure, shortened: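 FABP1 expression by TaqMan qRT-PCR, normalised to three housekeeping genes, in HepaRG cells after 48 h chemical treatment. Eight-point half-log series topping at 100 uM in 0.5% DMSO, duplicates; gain or loss fitted relative to vehicle.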

[14] = read-out: Cytochrome P450 7A1 (Homo sapiens) (UniProt P22680); assay: LTEA_HepaRG_CYP7A1: Life Technologies and Expression Analysis (LTEA) Assay for Cytochrome P450 7A1 (CYP7A1) using HepaRG (AID 2283496)
Procedure, shortened: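 HepaRG, 48 h exposure, 8-pt half-log series from 100 uM, 0.5% DMSO vehicle, duplicates. Readout: TaqMan qRT-PCR mRNA vs three housekeeping genes; bidirectional curve fit against DMSO baseline.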

[15] = read-out: CYP2E1 (gene 1571); assay: LTEA_HepaRG_CYP2E1: Life Technologies and Expression Analysis (LTEA) Assay for CYP2E1 using HepaRG (AID 2283485)
Procedure, shortened: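 Readout is qRT-PCR of CYP2E1 mRNA, normalized to three housekeeping genes and fitted bidirectionally against 0.5% DMSO. HepaRG cells were dosed 48 h at eight concentrations, highest 100 uM with half-log dilutions.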

[16] = read-out: CYP4A11 (gene 1579); assay: LTEA_HepaRG_CYP4A11: Life Technologies and Expression Analysis (LTEA) Assay for CYP4A11 using HepaRG (AID 2283486)
Procedure, shortened: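 Readout is CYP4A11 transcript level by qRT-PCR, normalized to three housekeeping genes and fitted bidirectionally against 0.5% DMSO. Human HepaRG cells were treated 48 h, in duplicate, with an 8-point half-log series topping at 100 uM.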

[17] = read-out: Cytochrome P450 3A7 (Homo sapiens) (UniProt P24462); assay: LTEA_HepaRG_CYP3A7: Life Technologies and Expression Analysis (LTEA) Assay for CYP3A7 using HepaRG (AID 2283492)
Procedure, shortened: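 CYP3A7 transcript measured by qRT-PCR (ACTB, GAPDH, POLR2A normalization) after 48 h chemical exposure of HepaRG cells in duplicate. Eight half-log concentrations, maximum 100 uM, 0.5% DMSO vehicle; bidirectional curve fitting against DMSO baseline.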

[18] = read-out: Cytochrome P450 4A22 (Homo sapiens) (UniProt Q5TCH4); assay: LTEA_HepaRG_CYP4A22: Life Technologies and Expression Analysis (LTEA) Assay for Cytochrome P450 4A22 (CYP4A22) using HepaRG (AID 2283495)
Procedure, shortened: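 Gene expression measured by qRT-PCR against three housekeeping genes (ACTB, GAPDH, POLR2A), with gain or loss fitted relative to 0.5% DMSO vehicle. HepaRG cultures received 48 h chemical treatment, top concentration 100 uM, half-log steps, duplicate wells.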

[19] = read-out: DNA damage-inducible transcript 3 (DDIT3), DDIT3 (gene 1649); assay: LTEA_HepaRG_DDIT3: Life Technologies and Expression Analysis (LTEA) Assay for DNA damage-inducible transcript 3 (DDIT3) using HepaRG (AID 2283488)
Procedure, shortened: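 Cells are human HepaRG liver cells treated for 48 h with eight half-log concentrations up to 100 uM in 0.5% DMSO. Transcript levels come from qRT-PCR normalized to three housekeeping genes, with activity fitted in both directions relative to vehicle.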

[20] = read-out: Glutathione S-Transferase (GSTA2), GSTA2 (gene 2939); assay: LTEA_HepaRG_GSTA2: Life Technologies and Expression Analysis (LTEA) Assay for Glutathione S-Transferase (GSTA2) using HepaRG (AID 2283497)
Procedure, shortened: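 GSTA2 transcript levels came from Fluidigm TaqMan qRT-PCR normalized to three housekeeping genes, fitted in both directions against DMSO. HepaRG cultures received chemicals for 48 h in serum-free induction medium (0.5% DMSO), 8 half-log concentrations up to 100 uM, duplicate.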

Measured: AC50

Chain of Cytochrome P450 3A4 (Homo sapiens) (P08684 whole entry, looked up): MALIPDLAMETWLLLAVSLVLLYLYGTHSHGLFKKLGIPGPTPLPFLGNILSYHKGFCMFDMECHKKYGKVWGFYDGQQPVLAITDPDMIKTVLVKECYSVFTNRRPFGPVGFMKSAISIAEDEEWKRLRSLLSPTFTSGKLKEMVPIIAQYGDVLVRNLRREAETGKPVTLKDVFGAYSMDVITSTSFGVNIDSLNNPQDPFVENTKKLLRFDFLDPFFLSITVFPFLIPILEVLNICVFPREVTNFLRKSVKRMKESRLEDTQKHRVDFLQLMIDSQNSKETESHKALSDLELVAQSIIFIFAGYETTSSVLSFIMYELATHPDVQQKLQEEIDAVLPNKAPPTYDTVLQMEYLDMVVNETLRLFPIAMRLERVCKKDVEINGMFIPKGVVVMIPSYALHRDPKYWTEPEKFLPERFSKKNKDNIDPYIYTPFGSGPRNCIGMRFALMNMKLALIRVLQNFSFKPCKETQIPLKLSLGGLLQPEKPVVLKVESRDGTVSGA
Chain of Cytochrome P450 2C19 (Homo sapiens) (P33261 whole entry, looked up): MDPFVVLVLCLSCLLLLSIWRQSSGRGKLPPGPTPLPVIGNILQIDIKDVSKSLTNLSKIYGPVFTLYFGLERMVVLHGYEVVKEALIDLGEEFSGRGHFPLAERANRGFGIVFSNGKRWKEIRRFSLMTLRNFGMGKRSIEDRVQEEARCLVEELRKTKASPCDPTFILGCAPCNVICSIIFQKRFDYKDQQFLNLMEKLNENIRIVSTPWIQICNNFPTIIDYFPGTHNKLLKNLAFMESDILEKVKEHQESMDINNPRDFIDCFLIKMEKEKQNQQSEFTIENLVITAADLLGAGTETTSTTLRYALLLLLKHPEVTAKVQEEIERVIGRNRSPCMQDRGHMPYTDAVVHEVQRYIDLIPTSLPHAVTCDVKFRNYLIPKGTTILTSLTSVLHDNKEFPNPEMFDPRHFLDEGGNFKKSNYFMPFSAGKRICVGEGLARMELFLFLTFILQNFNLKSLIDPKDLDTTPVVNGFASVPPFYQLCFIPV
Chain of Cytochrome P450 3A7 (Homo sapiens) (P24462 whole entry, looked up): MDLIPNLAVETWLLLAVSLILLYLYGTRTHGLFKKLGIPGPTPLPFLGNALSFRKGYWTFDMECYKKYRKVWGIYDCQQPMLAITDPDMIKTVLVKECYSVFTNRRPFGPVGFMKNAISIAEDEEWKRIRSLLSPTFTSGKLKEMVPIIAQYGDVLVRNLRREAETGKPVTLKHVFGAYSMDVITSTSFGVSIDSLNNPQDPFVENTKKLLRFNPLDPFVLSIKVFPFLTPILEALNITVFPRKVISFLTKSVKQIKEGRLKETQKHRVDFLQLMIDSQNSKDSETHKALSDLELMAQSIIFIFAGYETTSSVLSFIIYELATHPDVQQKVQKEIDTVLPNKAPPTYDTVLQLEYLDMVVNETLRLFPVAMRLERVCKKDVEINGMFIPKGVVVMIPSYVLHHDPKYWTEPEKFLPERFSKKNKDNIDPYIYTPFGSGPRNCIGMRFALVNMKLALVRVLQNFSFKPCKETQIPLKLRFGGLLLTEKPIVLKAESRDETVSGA

CC1(C)NC(=O)NC1=O
not listed: [15] | [16] | [17] | [18] | [19] | [20]
inactive: all other assays above

O=c1[nH]cc(F)c(=O)[nH]1
active: [2] 51 µM | [15] 51 µM | [16] 51 µM | [10] 70.9 µM | [14] 64.6 µM
not listed: [1] | [9] | [17] | [18] | [19] | [20]
inactive: all other assays above

CCCCc1ccc2c(n1)[C@@H](c1ccc(OC)cc1C[C@H](C)C(=O)O)[C@H](C(=O)O)[C@H]2c1ccc2c(c1)OCO2
not listed: [1] | [9] | [19] | [20]
inactive: all other assays above

COc1ccc(S(=O)(=O)N2C(=O)[C@@](c3ccccc3OC)(N3C[C@H](O)C[C@H]3C(=O)N(C)C)c3cc(Cl)ccc32)c(OC)c1
active: [2] 22.2 µM | [4] 28.9 µM | [5] 21.5 µM | [6] 23 µM | [7] 20.5 µM | [15] 33.6 µM | [8] 32.9 µM | [19] 73.8 µM | [10] 81.1 µM | [11] 11.5 µM | [17] 30.4 µM | [12] 13.2 µM | [13] 26.9 µM | [14] 21 µM | [20] 25 µM
inactive: [3] | [9]

COCCOC[C@H](CC1(C(=O)NC2CCC(C(=O)O)CC2)CCCC1)C(=O)Oc1ccc2c(c1)CCC2 (stereo partly specified)
not listed: [1] | [9] | [17] | [20]
inactive: all other assays above

CCCCOC(=O)CCCCCCCCC(=O)OCCCC
not listed: [9] | [15] | [16]
inactive: all other assays above

O=C(O)Cc1ccccc1Nc1c(Cl)cccc1Cl
active: [2] 2.69 µM | [5] 5.86 µM | [18] 9.92 µM | [14] 1.24 µM
not listed: [4] | [8] | [9] | [15] | [16]
inactive: all other assays above

Cc1ccc(C(C)C)c(O)c1
not listed: [15] | [17] | [19] | [20]
inactive: all other assays above

OC[C@@H](O)[C@@H](O)[C@H](O)[C@H](O)CO
not listed: [9] | [15] | [16] | [19]
inactive: all other assays above

CCCc1cc(=O)[nH]c(=S)[nH]1
active: [2] 23.7 µM
not listed: [9] | [15] | [16] | [17] | [18] | [19]
inactive: all other assays above

CC(=O)OCCOCCOCCOC(C)=O
not listed: [1] | [18] | [20]
inactive: all other assays above

CC(=O)Oc1ccccc1C(=O)O
active: [2] 50 µM
not listed: [1] | [9] | [17] | [19]
inactive: all other assays above

Cc1cccc([N+](=O)[O-])c1C
not listed: [15] | [16] | [17] | [18] | [19] | [20]
inactive: all other assays above

Cc1cccc(C)c1O
not listed: [1] | [16] | [17] | [18]
inactive: all other assays above

C=CCc1ccc(O)c(OC)c1
not listed: [15] | [18] | [19]
inactive: all other assays above

COc1cc(S(=O)(=O)O)c(C)cc1N=Nc1c(O)ccc2cc(S(=O)(=O)O)ccc12
not listed: [1] | [15] | [16] | [20]
inactive: all other assays above
